Assay outcomes deposited in PubChem BioAssay by National Center for Advancing Translational Sciences (NCATS).
ALDH1A1 block = inhibitors of human aldehyde dehydrogenase 1A1 | 220,000 tested, 7.3% active | AID 1030 | P00352 | Potency, µM (highest dose often 75.3 µM), without a hit: at the top dose activity, negative = inhibition, hits mostly inhibitors | Purified ALDH1A1, NADH fluorescence, propionaldehyde substrate; active means well fitted inhibition curve with a large enough effect, not every such curve was filed as active; inconclusive means small, poorly fitted or top-dose-only effect, or another doubt; inactive means no such curve, though single readings can be large or run the other way;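 further: potency means the concentration at half of the fitted maximal effect; plate controls were no enzyme wells and a reference inhibitor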
Target sequence (P00352 whole entry, looked up): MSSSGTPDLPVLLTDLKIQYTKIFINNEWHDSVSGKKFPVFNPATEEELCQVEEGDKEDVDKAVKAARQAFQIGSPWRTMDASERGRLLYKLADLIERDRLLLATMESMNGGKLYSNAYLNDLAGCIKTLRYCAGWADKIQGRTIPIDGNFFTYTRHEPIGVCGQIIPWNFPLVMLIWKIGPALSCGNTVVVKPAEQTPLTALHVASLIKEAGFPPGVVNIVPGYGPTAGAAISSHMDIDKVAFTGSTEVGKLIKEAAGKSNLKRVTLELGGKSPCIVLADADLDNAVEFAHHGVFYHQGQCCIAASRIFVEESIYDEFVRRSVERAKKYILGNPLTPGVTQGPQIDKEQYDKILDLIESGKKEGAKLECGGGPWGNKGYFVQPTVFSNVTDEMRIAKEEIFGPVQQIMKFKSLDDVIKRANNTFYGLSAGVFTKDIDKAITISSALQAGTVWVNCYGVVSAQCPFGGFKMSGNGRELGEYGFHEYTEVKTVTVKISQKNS
PNC inhibitor = inhibitors of perinucleolar compartment assembly; 140,000 tested, 3.1% active; activity change (PNC), negative = inhibition, % at 10 µM; PC3M PTB-GFP, PNC prevalence imaging, 16 h; stronger effect = lower value; AID 2417;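 active means readout at or below -70, meaning at least 70% loss of cells showing the perinucleolar compartment, a nuclear body marking cancer cells; inconclusive means readout between -30 and a set limit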;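 further: plate controls were DMSO wells for no effect and camptothecin positive control wells for full effect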
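PC3M cells stably expressing PTB-GFP, 750–1000 cells/well, treated 16 h at 37 °C with compound (23 nl of library stock), in duplicate. After paraformaldehyde fixation and Hoechst stain, imaged at 20x; PNC prevalence scored by image analysis.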
HttQ103 aggreg = mutant huntingtin aggregation inhibition. PC12 HttQ103-GFP aggregates, Acumen cytometry, 40 h. Potency, µM (doses to about 46.1 µM), for the others: top-dose activity change, negative = inhibition, most hits filed as inhibitors. 220,000 tested, 1.1% active. AID 1688; further: potency means the concentration at half of the fitted maximal effect; on the % scale 0 is the no-effect control and ±100 the full control effect; nearly all actives have a fitted effect of over 60% in size
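Huntingtin Q103 exon 1–GFP aggregates in induced PC12 cells (100 nM tebufenozide) were quantified by cytometry from lysates, with compounds dosed in titration.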
CBFb RUNX1 block = inhibitors of human CBF-beta and RUNX1 interaction. Q01196+Q13951. AlphaScreen CBFb-His/RUNX1-biotin binding, biochemical. Potency, µM (series often up to 59.8 µM), for the others: top-dose activity, negative = inhibition, most hits filed as inhibitors. 230,000 tested, under 10 active; further: % of control where 0% means no effect
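Inhibition was taken as any reduction in AlphaScreen signal from the CBF-beta–RUNX1 pair (His and biotin tags, 30 nM each), measured after compound (15 min) and bead (90 min) incubations at room temperature.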
HPGD block = blocks human HPGD enzyme activity; 150,000 tested, 4.3% active; purified HPGD, NADH fluorescence kinetic, PGE2 substrate; Potency, µM, inactives show at the highest dose activity change, negative = inhibition, hits mostly inhibitors; AID 894; active means well fitted inhibition curve with a large enough effect, not every such curve was filed as active; inconclusive means small, poorly fitted or top-dose-only effect, or another doubt; inactive means no such curve, though single readings can be large or run the other way; further: potency means the concentration at half of the fitted maximal effect; on the % scale 0 is the no-effect control and ±100 the full control effect
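20 nM HPGD preincubated 15 min at room temperature with compound in 50 mM Tris-HCl pH 8, 0.01% Tween 20. Started with 1 mM NAD+ and 30 uM prostaglandin E2; NADH fluorescence (360/450 nm) read 5 times over 30-s intervals, last minus first.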
HTT cytoprotect = cytoprotection in Huntington HTT-Q103 PC12 cell model; PC12 HTT-Q103 induced, cytoprotection, ATP luminescence, 40 h; Potency, µM (series often up to 56.4 µM), for the others: cytoprotection (ATP increase), most hits filed as activators; 230,000 tested, 0.14% active; further: potency means the concentration at half of the fitted maximal effect; % of control where 0% means no effect; nearly all actives have a fitted effect of over 45% in size
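Compounds were screened for protection of PC12 cells against cell death after tebufenozide induction (100 nM final) of mutant Huntingtin exon 1 (Q103) fused to GFP.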
* = called active by the depositor; ? = inconclusive; nt = not tested or not shown; [ ] = remark or other dose. A selection: hits, their analogues and other compounds. The true share with any hit is near 11%. Unless noted, the call rests on the fitted dose curve; in most records, active means well fitted curve in the direction sought with a large enough effect; inconclusive means small, poorly fitted or top-dose-only effect, or another doubt; inactive means no such curve, though single readings can be large; an effect the other way counts as inactive or inconclusive.

SMILES	ALDH1A1 block	PNC inhibitor	HttQ103 aggreg	CBFb RUNX1 block	HPGD block	HTT cytoprotect
N#Cc1c(SCC(N)=O)nsc1SCc1ccc(Cl)cc1	-6%	-83*	-6%	1%	-13%	-17%
C#CCN1C(=O)C(O)(CC(=O)c2ccc3c(c2)OCCO3)c2ccccc21 (stereo not drawn)	1µM*	21	-1%	2%	-23%	-4%
COc1ccc2[nH]c(=S)[nH]c2c1	-6%	-12	7%	4%	28µM*	15%
CCN(CC)S(=O)(=O)c1ccc(-c2nnc(SCc3nnc(-c4ccccc4)o3)o2)cc1	9%	?	-11%	13%	nt	-3%[10 µM]
O=C(N/N=C(/CC(=O)c1cccs1)C(F)(F)F)c1ccc(O)cc1	4%	-3	16%	-1%	-14%	nt
COCCCNC(=O)c1ccc(C2SCC(=O)N2Cc2ccco2)cc1 (stereo not drawn)	?	nt	-17%	7%	nt	-39%
COc1ccc(OC)c(NC(=O)NC2(C(F)(F)F)Oc3ccccc3O2)c1	7.1µM*	32	-27%	-2%	-6%	-30%
COc1ccc(OCCNS(=O)(=O)c2ccc3oc4ccccc4c3c2)cc1	4%	10	-26%	1%	-21%	4%
Cn1nc(C(=O)Nc2ccc(S(=O)(=O)N3CCOCC3)cc2)c2ccccc2c1=O	7%	nt	15%	3%	nt	7%[10 µM]
CC(=O)CSc1nsc(SCC(C)=O)c1C#N	28µM*	153	-12%	-24%	?	19%[10 µM]
CCOC(=O)N1CCN(CCC(=O)c2ccc(OC)cc2)CC1	0.71µM*	nt	?	9%	nt	?
CC(C)(C)n1cnc(C(N)=O)c1N	10µM*	-8	6%	12%	1%	13%[10 µM]
O=C(Nc1ccccc1C(=O)N1CCOCC1)c1ccc(F)cc1	11%	1	2%	-1%	2%	-6%[10 µM]
Cc1nnc(N2C(=O)C(O)=C(C(=O)c3ccco3)C2c2ccc(C(C)(C)C)cc2)s1 (stereo not drawn)	0%	-109*	1%	-6%	-6%	36%[10 µM]
O=C1[C@@H]2C(c3cccnc3)=NO[C@@H]2C(=O)N1c1ccc(Br)cc1	7.9µM*	nt	15%[9.22 µM]	2%	nt	21%[10 µM]
Cc1cc2cc(C(c3nnnn3Cc3ccco3)N3CCc4ccccc4C3)c(=O)[nH]c2cc1C (stereo not drawn)	?	11	31%	-11%	?	2%[10 µM]
Cn1c(=O)c2c(nc(CN3CCC(C(N)=O)CC3)n2Cc2c(Cl)cccc2Cl)n(C)c1=O	14µM*	?	-12%	-2%	-2%	-20%[0.074 µM]
CC1Cc2ccccc2N1C(=O)COC(=O)c1ccc(Br)o1 (stereo not drawn)	15%	nt	5%	2%	nt	9%[10 µM]
Cc1ccc(C2C(C(=O)c3cc4ccccc4o3)=C(O)C(=O)N2CCN2CCOCC2)o1 (stereo not drawn)	14µM*	-5	?	16%	-24%	-22%[0.074 µM]
CC(NCC(O)COc1ccc(S(=O)(=O)N2CCOCC2)cc1)c1ccccc1 (stereo not drawn)	6%	nt	-3%	10%	nt	2.2µM*
CC(C)(C)OC(=O)NCCCC1=CC2=CC(=O)C(C)(OC(=O)C3CCCC3)C(=O)C2=CO1 (stereo not drawn)	12%	nt	nt	-6%	-11%	?
O=C(Cn1cc(C(=O)c2cccs2)c2ccccc21)NCc1ccc2c(c1)OCO2	14µM*	-10	-11%	-2%	-5%	-10%
Cn1c(=O)c2cc3c(nc2n(C)c1=O)CC(c1ccccc1)CC3=O (stereo not drawn)	14µM*	nt	-18%[9.22 µM]	-12%	nt	-4%[10 µM]
CCOC(=O)N1CCN(S(=O)(=O)c2ccc(C(=O)Nc3nnc(CSC)o3)cc2)CC1	-3%	117	-15%	?	-7%	0%[10 µM]
O=C(c1cccc(COc2cccc3ccccc23)c1)N1CCCC1	-9%	132	-22%	-5%	20µM*	-4%[10 µM]
COc1cc2cc(CN(CCc3cccc(C)c3)C(=S)NCCCN3CCOCC3)c(=O)[nH]c2cc1OC	?	nt	-5%[9.22 µM]	-10%	nt	-17%[10 µM]
COCCNC(=O)C(C)Oc1ccc(Cl)cc1Cl (stereo not drawn)	10%	40	-5%	4%	32µM*	-2%[10 µM]
Cc1ccccc1Nc1nnc(SCc2cc(=O)n3ccsc3n2)s1	?	-20	-4%	-3%	28µM*	-10%
Cc1noc(C)c1-c1ccc2ncnc(NCc3ccc(C(F)(F)F)cc3)c2c1	nt	nt	nt	2%	nt	nt
O=C(N/N=C/c1cc2cc3c(cc2nc1Cl)OCO3)c1ccncc1	nt	nt	17%[9.22 µM]	2%	nt	32%[10 µM]
